Screening results from PubChem.
In the library only some 1.4% were active in any assay of this set; here they are far more common.
APOBEC3A inh – inhibitors of human APOBEC3A DNA deaminase; P31941; recombinant A3A, FAM/TAMRA ssDNA deamination fluorescence; inhibition, % at 20 µM; 330,000 compounds, 0.41% hits; AID 493011;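 active = at least 40% inhibition at 20 µM here, with at most 30% in a related deaminase screen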
APOBEC3G inh – inhibitors of human APOBEC3G DNA deaminase | Q9HC16 | recombinant A3G, ssDNA deamination FAM/TAMRA fluorescence | inhibition, % at 20 µM | 330,000 compounds, 0.28% hits | AID 493012;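 active = inhibition of at least 40% at 20 µM, with no more than 30% in the related APOBEC3A deaminase screen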
Target sequence (Q9HC16 whole entry, looked up): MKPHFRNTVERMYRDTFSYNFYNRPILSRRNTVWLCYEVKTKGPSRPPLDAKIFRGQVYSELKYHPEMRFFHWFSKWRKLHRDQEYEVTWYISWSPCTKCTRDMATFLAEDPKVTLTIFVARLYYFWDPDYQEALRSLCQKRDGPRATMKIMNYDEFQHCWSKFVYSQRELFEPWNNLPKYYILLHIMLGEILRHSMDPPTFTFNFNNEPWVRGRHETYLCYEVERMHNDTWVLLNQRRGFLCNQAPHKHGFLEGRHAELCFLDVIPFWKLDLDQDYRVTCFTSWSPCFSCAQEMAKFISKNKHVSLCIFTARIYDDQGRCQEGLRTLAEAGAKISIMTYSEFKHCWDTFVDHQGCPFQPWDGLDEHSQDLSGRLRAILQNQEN
NPR2 activator – GC-B (human) receptor activation | 370,000 compounds, 0.11% hits | HEK293-GC-B cells, CNP EC30, cGMP TR-FRET; 0% at EC30 CNP, 100% saturating CNP | AID 1920062 | P20594 | activation, % at 10 µM;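 active = activation at 10 µM reaching about 35% in either raw or pattern-adjusted values, limit read from the data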
GC-A act – GC-A (human) enzyme activation; HEK293 GC-A cells, cGMP TR-FRET, EC30 ANP; 0% at EC30 ANP, 100% saturating ANP; P16066; AID 1671463; 370,000 compounds, 0.14% hits; activation, % at 10 µM; in the data active = activation above about 40%
FAS-TE inh – FAS thioesterase (human) inhibition; P49327; recombinant FAS-TE, OMFH fluorogenic substrate, fluorescence endpoint; inhibition, % at 15 µM; 360,000 compounds, 0.67% hits;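 active = compounds whose normalised, plate-corrected inhibition of enzyme fluorescence in the single-dose primary screen is 50% or more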
A3A conf – APOBEC3A (human) deaminase inhibition, confirmed; shares compounds with APOBEC3A inh; recombinant A3A, ssDNA deaminase UDG fluorescence assay; inhibition, % at 20 µM; 1,400 compounds, 63% hits; AID 493151;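 active = inhibition reaching a set limit, 80% of the first screen's cutoff, at 20 µM in any replicate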
UDG A3A counter – inhibits UDG, flagging false APOBEC3A inhibitors | shares compounds with APOBEC3A inh | 1,000 tested, under 10 active | inhibition, % at 20 µM | UDG counterscreen, FAM/TAMRA uracil oligo fluorescence; call rule not given here
Each line names hits and unclear results; the compound was inactive in the other large screens (follow-up assays come after a bar, where shown).

OCCN1CCN(C(=S)c2ccc(Cl)cc2)CC1	none
C[C@@H]1C(=O)N2N=Cc3cc4ccccc4cc3[C@H]2N2N=Cc3cc4ccccc4cc3[C@@H]12	none (no result: APOBEC3A inh, APOBEC3G inh, FAS-TE inh)
COc1ccc(C2C(C(C)=O)=C(C)N=c3s/c(=C\c4ccco4)c(=O)n32)c(OC)c1 (stereo not drawn)	none
C[C@H](NC(=O)C[C@@H]1C[C@@H]2c3cc(NC(=O)C4CCC4)ccc3O[C@@H]2[C@@H](CO)O1)c1ccccc1	none (no result: APOBEC3A inh, APOBEC3G inh, FAS-TE inh)
Cc1ccc(OCc2nnc(SCC(=O)O)n2N)cc1	none
O=C(NCc1ccc2c(c1)OCO2)C1CCCN1S(=O)(=O)c1ccc(F)cc1 (stereo not drawn)	APOBEC3A inh 55 | A3A conf inactive | UDG A3A counter inactive
COC(=O)C1CN(Cc2cn(CCC3OCCO3)nn2)CCS(=O)(=O)N1Cc1ccc(F)cc1 (stereo not drawn)	none (no result: APOBEC3A inh, APOBEC3G inh, FAS-TE inh)
COc1cc2ccc3c(CCN(C)C)cc(OC)c(OC)c3c2cc1OC	APOBEC3A inh 55 | A3A conf inactive
Cn1c(=O)n(C)c2cc(C(=O)O)ccc21	APOBEC3A inh 60 | A3A conf inactive | UDG A3A counter inactive
O=C(OC12CCCN(C1)/C(=C/c1cccnc1)C2)c1cccc(F)c1 (stereo not drawn)	none (no result: APOBEC3A inh, APOBEC3G inh, FAS-TE inh)
C[n+]1ccc(/C=C/c2c[nH]c3ccc(F)cc23)cc1	APOBEC3A inh 48.5 | A3A conf 44.8
COc1ccc(CCn2c(C)cc(C(=O)CSc3nnc(N)s3)c2C)cc1	APOBEC3A inh 44 (no result: NPR2 activator, GC-A act) | A3A conf inactive | UDG A3A counter inactive
CSC1=NCCN1CCOc1ccccc1	APOBEC3A inh 65 | A3A conf 55 | UDG A3A counter inactive
CC(=O)OCCn1c(C)[n+](CCOC(C)=O)c2cc(Cl)c(Cl)cc21	APOBEC3A inh 82 | A3A conf 81 | UDG A3A counter inactive
CCn1c(SCC(=O)N2CCN(c3ccc(Cl)cc3)CC2)nc2ccccc2c1=O	APOBEC3A inh 44 | A3A conf 66 | UDG A3A counter inactive
Cc1cccc(C(=O)N[C@H](C(=O)OCc2cc(=O)n3c(n2)sc2ccccc23)C(C)C)c1	APOBEC3A inh 43 | A3A conf 53 | UDG A3A counter inactive
S=c1[nH]c2ccccc2n1CCOc1ccccc1	none
C/C=C/C(=O)N1CC2(CC(c3cccc(NC(=O)CC)c3)=NO2)C[C@H]1C(N)=O (stereo partly drawn)	none
Cc1c(C(=O)OCC[N+]2(C)CCCCC2)oc2ccccc12	APOBEC3A inh 77 | A3A conf 77 | UDG A3A counter inactive
COc1ccc(/C=C(\C#N)C(=O)Nc2cccc3ncccc23)cc1OC	none
Cc1cccc(-c2cccc3c4c([nH]c23)[C@@H]2C[C@H](N(C)C(=O)c3ccccc3F)[C@H]([C@H](C)O)CN2CC4)c1	none (no result: APOBEC3A inh, APOBEC3G inh, FAS-TE inh)
CC(C)[N+](C)(C)CC(O)CN(c1ccccc1)c1ccccc1 (stereo not drawn)	APOBEC3A inh 60.7 | A3A conf 70.5 | UDG A3A counter inactive
CCn1ncc(-c2ccnc3cc(C(=O)O)nn23)c1C	APOBEC3A inh 94 | A3A conf 77 | UDG A3A counter inactive
O=C(COC(=O)C1CCN(S(=O)(=O)c2cc([N+](=O)[O-])ccc2Cl)CC1)Nc1ncc(Cl)cc1Cl	APOBEC3A inh 51 | A3A conf 50 | UDG A3A counter inactive
N#CC1=C2N=C(N)c3ccccc3N2C2=C(C(=O)CCC2)C1c1cccc(Cl)c1 (stereo not drawn)	none
CCOC(=O)C1CCN(c2ccc([N+](=O)[O-])cc2S(=O)(=O)N2CCOCC2)CC1	none
CO[C@H]([C@H](C)/C=C/N(C)C=O)[C@@H](C)C(=O)CC[C@H](C)[C@H](O)[C@H](C)[C@H]1OC(=O)/C=C/C(C)=C/C[C@H](O)C[C@@H]2C=CC[C@@H](C[C@H](OC)[C@@H](C)[C@@H](OC)C[C@@H](OC)[C@@H]1C)O2	none (no result: APOBEC3A inh, APOBEC3G inh, FAS-TE inh)
COc1ccc(C2C(C(C)=O)=C(C)N=c3s/c(=C\c4ccc5c(c4)OCO5)c(=O)n32)c(OC)c1 (stereo not drawn)	APOBEC3A inh 50 | A3A conf inactive
CCOC(=O)CSc1nc2c(sc(=S)n2-c2ccccc2OC)c(=O)n1-c1ccccc1OC	none
COc1ccc(C(=O)N2CCC[C@@H]2C(=O)N2CCC[C@@H]2C(=O)NCc2ccccc2)cc1F	none (no result: APOBEC3A inh, APOBEC3G inh, FAS-TE inh)
Cc1cc(F)ccc1NC(=O)C1CCCO1 (stereo not drawn)	APOBEC3A inh 57 | A3A conf inactive | UDG A3A counter inactive
